Compound activity: PubChem BioAssay, National Center for Advancing Translational Sciences (NCATS)
Tau FP inhib = inhibitors of human tau fibril formation; Potency, µM (top dose mostly 57.7 µM), inactives show at the top dose activity, negative = inhibition, hits mostly inhibitors; K18 P301L tau heparin fibrillization, Alexa594 FP, 6 h; 0.39% of 280,000 active; AID 1468; note: nearly all actives have a fitted effect of over 55% in size
Target sequence (P10636 561-689 P618L limits assumed): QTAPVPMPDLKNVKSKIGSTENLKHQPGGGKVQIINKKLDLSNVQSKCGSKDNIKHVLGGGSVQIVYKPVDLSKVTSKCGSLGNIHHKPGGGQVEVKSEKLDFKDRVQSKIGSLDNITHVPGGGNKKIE
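Recombinant K18 P301L […], labeled with Alexa 594 at 0.24 uM over 15 uM unlabeled; heparin inducer 20 uM final; 37 C, 6 hr; FP endpoint.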
Tau fluor counter = counter-screen for tau fibril formation inhibitors | tau K18 P301L Alexa594 fluorescence, heparin fibrillization | Potency, µM (doses to about 57.7 µM), for inactives: at the highest dose activity change, negative = decrease | 0.93% of 280,000 active; note: nearly all actives have a fitted effect of over 55% in size
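Human tau K18 P301L (15 uM unlabeled, 0.24 uM Alexa 594-labeled) in 100 mM sodium acetate pH 7 with 20 uM heparin, 6 hr at 37 C. ThT 30 uM added, 1 hr ambient; Alexa 594 FP and total fluorescence read at 555/632 nm.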
TRb SRC2 PPI = disrupts binding of human TR beta to SRC2; TRbeta-SRC2 peptide binding, fluorescence polarization; receptor liganded with 1 µM T3; Potency, µM (highest dose often 106 µM), for the others: top-dose activity change, negative = inhibition, usual class: inhibitors; 0.065% of 280,000 active; AID 1469;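 note: plate controls were bound peptide for no effect and peptide without receptor for full effect; nearly all actives have a fitted effect of over 50% in size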
Target sequence (P10828 whole entry, looked up): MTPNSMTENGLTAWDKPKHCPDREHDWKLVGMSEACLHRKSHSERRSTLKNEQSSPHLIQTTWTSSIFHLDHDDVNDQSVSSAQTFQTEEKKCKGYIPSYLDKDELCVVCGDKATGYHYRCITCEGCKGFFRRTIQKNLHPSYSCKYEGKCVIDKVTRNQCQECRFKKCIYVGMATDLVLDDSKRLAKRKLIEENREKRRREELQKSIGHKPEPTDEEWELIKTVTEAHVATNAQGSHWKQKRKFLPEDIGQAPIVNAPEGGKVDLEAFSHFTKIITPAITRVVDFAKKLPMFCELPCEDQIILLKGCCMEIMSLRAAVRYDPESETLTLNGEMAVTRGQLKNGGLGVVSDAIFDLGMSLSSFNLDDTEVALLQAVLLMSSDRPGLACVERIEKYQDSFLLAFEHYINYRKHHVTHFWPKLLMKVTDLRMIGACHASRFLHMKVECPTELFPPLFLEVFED
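A fluorescence polarization screen tested compounds at multiple concentrations against complex formation between 0.6 uM TRb ligand-binding domain and 20 nM Texas Red SRC2 peptide, with 1 uM T3 present; readout after 5 hr.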
Tau ThT inhib = tau fibrillization inhibition (ThT binding); P10636; recombinant tau K18 P301L (four-repeat tau fragment), heparin-induced fibrillization, ThT fluorescence; Potency, µM (highest dose often 57.4 µM), for the others: at the top dose activity, negative = inhibition, usual class: inhibitors; 2.1% of 270,000 active; AID 1460; note: nearly all actives have a fitted effect of over 55% in size
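In this qHTS, human K18 P301L tau is incubated with compound and heparin for 6 hr at 37 C, and Thioflavin T fluorescence then reports fibril load.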
TexasRed fluor = counter-screen for TRb-SRC2 inhibitors: fluorescence interference; TRb/SRC2 Texas Red total fluorescence interference; Potency, µM (titrated, usually from 106 µM), for inactives: at the highest dose fluorescence change, negative = quenching; 0.29% of 280,000 active; AID 1479; active = well fitted curve in either direction with a large enough effect; inconclusive = small, poorly fitted or top-dose-only effect
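Flags fluorescent or light-absorbing compounds by total fluorescence, S + 2P, at 555 nm excitation and 632 nm emission. Mixture: 20 nM Texas Red SRC2 peptide, 0.6 uM human TRb LBD, 1 uM T3, 5% DMSO; compound exposure 5 h at ambient temperature.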
Active calls of the source: *; ? = inconclusive; · = not tested or not shown; [ ] = another dose, or the depositor's remark. Rows were chosen to be rich in hits. Some 3.1% of all compounds tested hit in one or more screens of this group. Unless noted, calls come from the whole dose curve; as a rule, active = well fitted curve in the direction sought with a large enough effect; inconclusive = small, poorly fitted or top-dose-only effect, or another doubt; inactive = no such curve, though single readings can be large; an effect the other way counts as inactive or inconclusive. Unless noted, % is set by controls: 0 for no effect and ±100 for the full control effect; potency is the fitted concentration of half-maximal effect.

SMILES | Tau FP inhib | Tau fluor counter | TRb SRC2 PPI | Tau ThT inhib | TexasRed fluor
CCC1CN(C(=O)N2CCC(C(=O)N(C)Cc3ccccc3)CC2)c2ccccc2O1 (stereo not given) | -7.2% | -13.9% | -3.3% | 4.4% | -9.6%
CC1CN(C(=O)CCC(=O)Nc2cc(F)ccc2F)c2ccccc2S1 (stereo not given) | -3.2% | -16.2% | -4.9% | 1.0% | -1.8%
COc1ccc(-n2cc(C(=O)NCc3ccc(Cl)cc3)c3ccccc3c2=O)cc1 | -2.3% | -21.6% | 3.5% | ? | 8.8%
Oc1ccc(-c2nc3c4c(ncn3n2)-c2ccccc2CC42CCCC2)cc1 | 22.4µM* | ? | 1.0% | 4.9% | 0.1%
Cc1ccc(C2=NN=C(NC(=O)CSc3nc(C)cc(C)n3)SC2)cc1 | ? | -18.3% | -7.1% | 12.6µM* | 2.8%
COc1ccccc1Nc1ccc(Nc2ccccc2OC)nn1 | 13.3% | ? | -3.6% | ? | -7.0%
COc1cc(OC)c2cc(C(=O)N/N=C/c3cccc(OC)c3O)[nH]c2c1 | ? | ? | 3.4% | 5.01µM* | -18.0%
COc1cccc(CNC(=O)C(Cc2ccccc2)NS(=O)(=O)c2ccc3c(c2)oc(=O)n3C)c1 (stereo not given) | -0.1% | -14.9% | 2.7% | 1.0% | 4.4%
COc1ccc(/C=C/C(=O)C2C(=O)C=C(C)OC2=O)cc1O (stereo not given) | -2.1% | ? | 10.4% | 25.1µM* | -3.4%
COc1cc2c3cc1Oc1c(OC)c(OC)cc4c1[C@@H](Cc1ccc(OC(=O)c5ccc([N+](=O)[O-])cc5)c(c1)Oc1ccc(cc1)C[C@@H]3N(C)CC2)N(C)CC4 | · | · | 1.0% | · | -4.2%
CCOC(=O)c1sc(N2N=C(C)C(N=Nc3cccc(C)c3)C2=O)nc1C (stereo not given) | · | · | 5.6% | · | -3.7%
CCC/C=C(\CCC)C(NS(=O)(=O)c1ccccc1)c1ccc(C(F)(F)F)cc1 (stereo not given) | -1.1% | -20.9% | 3.7% | -13.9% | -5.6%
COc1ccc(-c2nc(SCC(=O)Nc3c(C)cc(C)cc3C)n[nH]2)cc1 | -11.7% | -11.4% | -5.3% | -7.1% | 0.4%
O=C(O)CC/C(=C\c1ccc(N2CCOCC2)c([N+](=O)[O-])c1)c1nc2ccccc2s1 | -3.5% | -12.1% | 1.6% | 7.94µM* | -3.0%
O=C1CCC2c3ccc4ccccc4c3CCN12 (stereo not given) | 12.1% | -21.8% | -2.8% | ? | 1.8%
CCN(c1ccc(C)cc1)S(=O)(=O)c1nnc(NC(=O)C2CCCCC2)s1 | -15.9% | -27.7% | -7.4% | ? | 11.6%
Cc1[nH]nc2c1C(c1ccc(-c3ccccc3C#N)o1)C(C#N)=C(N)O2 (stereo not given) | -0.8% | -28.6% | 8.5% | 15.8µM* | -1.0%
CCc1nc2sc3c(N4CCCCC4)ncnc3c2c2c1CCCC2 | 5.2% | 0.7% | 3.3% | 3.9% | 8.0%
CCOc1ccc2nc(N3CCCC(C(=O)NCCc4ccc(OC)cc4OC)C3)sc2c1 (stereo not given) | 8.0% | -26.9% | 1.3% | ? | 1.8%
O=C(O/N=C\c1ccc(N2CCOCC2)c([N+](=O)[O-])c1)c1ccc(F)cc1 | -0.9% | -20.2% | 0.0% | 5.01µM* | -1.4%
CCC1=C(c2ccc(C)cc2)S(=O)(=O)N=C1N1CCC(C(=O)NCCc2cccc(OC)c2)CC1 | 12.9% | -24.4% | 2.8% | ? | -5.4%
CCCCN1CCc2[nH]c(=S)[nH]c(=O)c2C1 | 5.1% | -4.5% | -21.8%[53 µM] | -4.9% | 0.708µM*[quencher]
O=C(Nc1ccc([N+](=O)[O-])cc1)Nc1ccc2c(c1)OCCO2 | ? | 8.91µM*[quencher] | 0.0% | ? | -4.2%
Oc1c(C=C2N=c3ccccc3=N2)sc(=S)n1-c1ccccc1 | 4.6% | 0.7% | -13.7%[53 µM] | 2.6% | 31.6µM*[quencher]
COc1ccc(C(=O)/C=C/c2cn(CC(O)CN3CCOCC3)c3ccccc23)cc1 (stereo not given) | ? | ? | 6.4% | 10µM* | -8.6%
SMILES | Tau FP inhib | Tau fluor counter | TRb SRC2 PPI | Tau ThT inhib | TexasRed fluor
CCc1cccc2c(C(=O)COC(=O)c3ccc([N+](=O)[O-])s3)c[nH]c12 | -7.7% | 11.2µM*[quencher] | 4.7% | 7.08µM* | -1.4%
O=C(/C=C/c1ccccc1Cl)c1ccccc(=O)c1O | ? | -24.6% | -2.5% | 14.1µM* | -1.0%
COc1ccc(CCn2cnc3c([nH]c4ccccc43)c2=O)cc1 | -4.7% | -13.4% | -2.2% | -17.2% | 1.9%
COC(=O)c1cc2sc(C)cc2n1Cc1nc(-c2ccc(C)cc2)oc1C | -8.8% | ? | -15.5% | ? | 89.1µM*[quencher]
CCc1ccccc1NC(=O)c1cc2c(Cl)nc3ccccc3c2s1 | -12.7% | -8.8% | 2.1% | 7.1% | -2.7%
Cc1ccc(C)c(S(=O)(=O)c2cn(Cc3ccccc3)c3cc(N4CCCC4)c(F)cc3c2=O)c1 | 0.4% | -0.1% | -0.5% | -1.5% | 3.1%
C=CCn1c(-c2cc(-c3ccccc3)sc2N)n[nH]c1=S | 16.4% | ? | -2.9% | ? | 2.0%
O=C(Nc1ccc(N2CCOCC2)cc1)c1cc2c(s1)CCCCC2 | 8.2% | ? | -5.6% | 10µM* | -2.1%
COc1cc(N/N=C/c2ccc(N(C)C)cc2)ncn1 | 9.9% | ? | 0.8% | ? | -1.5%
Cc1ccc(CN(Cc2ccco2)C(=O)c2oc3ccc(C)cc3c2C)cc1 | -5.5% | -12.9% | 0.2% | -13.0% | 4.3%
Cc1snc(SCC(=O)c2ccc([N+](=O)[O-])cc2)c1C#N | ? | -26.3% | -7.4% | 14.1µM* | -6.0%
O=c1[nH]nc(CNc2ccc(O)cc2)c2ccccc12 | ? | ? | 28.2µM* | 31.6µM* | 44.7µM*[fluorescent]
CC(C)n1c(O)c(/C=C2\C=NN=C2c2ccccc2)sc1=S | 14.1µM* | ? | 3.1% | -11.1% | -0.5%
O=C(NCc1ccccc1Cl)c1cnc(N2CCCCC2)c2ccccc12 | 7.0% | -7.1% | -15.1% | -9.7% | 1585µM*[quencher]
CC(C)CN(c1ccccc1)S(=O)(=O)c1nnc(NC(=O)C2CCCCC2)s1 | 0.4% | -10.6% | -16.7% | ? | 4.47µM*[quencher]
CCOc1ccc(NC(=S)N=Nc2c(O)[nH]c3ccccc23)cc1 | ? | ? | -6.1% | ? | -1.6%
O=C(CCCc1ccc(-c2ccccc2F)cc1)Nc1ccc(O)cc1 | ? | 11.2µM*[quencher] | -1.2% | ? | -2.0%
CN(C)CCNC(=O)c1ccc(-n2c(-c3ccccc3)cc3c2CCCCC3)cc1 | 22.4µM* | ? | 2.9% | 0.7% | 3.0%
CC(C)CNC1=CC(=O)CC(c2ccco2)C1 (stereo not given) | ? | -21.4% | -5.6% | 28.2µM* | -15.8%
COc1cc2c(=O)n(CCC(=O)NCC3CCCO3)c(=O)n(CC(=O)Nc3ccc(F)cc3)c2cc1OC (stereo not given) | -11.5% | -13.2% | -6.6% | -1.8% | -3.6%
Cc1ccc(/C=N/Nc2nc(C(C)(C)C)cs2)o1 | ? | ? | 0.3% | ? | -5.7%
